# Test results published in ChEMBL document CHEMBL3988442, “University of Dundee, Small-Polar-MMV Screening Library” (2021).
# For some assays here: Results with a measured potency or affinity are listed apart.
# Key:
# Design in all cases: scale not given: direction of the effect not stated beside the values
# [1] = molecular target: Protein translocase subunit SecA (Escherichia coli (strain K12)) (UniProt P10408); assay: Assay to Identify E. coli SecA ATPase Inhibitors; type: functional; conditions: 30 µM
# Chain of Protein translocase subunit SecA (Escherichia coli (strain K12)) (P10408 whole entry): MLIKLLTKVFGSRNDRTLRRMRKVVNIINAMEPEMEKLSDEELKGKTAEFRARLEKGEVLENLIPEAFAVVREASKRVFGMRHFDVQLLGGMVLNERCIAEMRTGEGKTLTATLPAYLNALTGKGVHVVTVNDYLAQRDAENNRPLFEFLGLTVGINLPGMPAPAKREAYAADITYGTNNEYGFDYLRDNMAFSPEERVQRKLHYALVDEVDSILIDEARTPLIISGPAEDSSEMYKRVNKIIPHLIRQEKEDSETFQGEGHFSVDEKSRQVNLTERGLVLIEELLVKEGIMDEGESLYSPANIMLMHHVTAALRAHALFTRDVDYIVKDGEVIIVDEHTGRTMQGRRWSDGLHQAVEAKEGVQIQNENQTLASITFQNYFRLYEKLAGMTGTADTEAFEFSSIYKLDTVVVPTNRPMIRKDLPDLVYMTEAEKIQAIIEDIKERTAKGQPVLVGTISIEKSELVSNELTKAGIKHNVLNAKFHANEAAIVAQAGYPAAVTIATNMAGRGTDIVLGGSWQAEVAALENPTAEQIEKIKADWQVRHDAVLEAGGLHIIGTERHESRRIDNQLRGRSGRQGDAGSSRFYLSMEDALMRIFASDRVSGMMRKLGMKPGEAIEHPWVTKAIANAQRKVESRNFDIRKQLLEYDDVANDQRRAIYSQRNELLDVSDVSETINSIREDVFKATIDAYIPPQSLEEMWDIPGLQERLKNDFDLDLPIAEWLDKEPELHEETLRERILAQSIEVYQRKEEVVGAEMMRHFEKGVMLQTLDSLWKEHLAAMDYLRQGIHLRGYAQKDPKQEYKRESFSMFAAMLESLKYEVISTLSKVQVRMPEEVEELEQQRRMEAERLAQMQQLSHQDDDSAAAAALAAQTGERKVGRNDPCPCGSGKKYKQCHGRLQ
# [2] = molecular target: T1, Ubiquitin-activating enzyme e1, putative (Leishmania donovani (strain BPK282A1)) (UniProt E9BSI1); assay: Leishmania donovani Ubiquitin Activating Enzyme (LdE1); type: functional; conditions: 30 µM
# T1 sequence (whole entry): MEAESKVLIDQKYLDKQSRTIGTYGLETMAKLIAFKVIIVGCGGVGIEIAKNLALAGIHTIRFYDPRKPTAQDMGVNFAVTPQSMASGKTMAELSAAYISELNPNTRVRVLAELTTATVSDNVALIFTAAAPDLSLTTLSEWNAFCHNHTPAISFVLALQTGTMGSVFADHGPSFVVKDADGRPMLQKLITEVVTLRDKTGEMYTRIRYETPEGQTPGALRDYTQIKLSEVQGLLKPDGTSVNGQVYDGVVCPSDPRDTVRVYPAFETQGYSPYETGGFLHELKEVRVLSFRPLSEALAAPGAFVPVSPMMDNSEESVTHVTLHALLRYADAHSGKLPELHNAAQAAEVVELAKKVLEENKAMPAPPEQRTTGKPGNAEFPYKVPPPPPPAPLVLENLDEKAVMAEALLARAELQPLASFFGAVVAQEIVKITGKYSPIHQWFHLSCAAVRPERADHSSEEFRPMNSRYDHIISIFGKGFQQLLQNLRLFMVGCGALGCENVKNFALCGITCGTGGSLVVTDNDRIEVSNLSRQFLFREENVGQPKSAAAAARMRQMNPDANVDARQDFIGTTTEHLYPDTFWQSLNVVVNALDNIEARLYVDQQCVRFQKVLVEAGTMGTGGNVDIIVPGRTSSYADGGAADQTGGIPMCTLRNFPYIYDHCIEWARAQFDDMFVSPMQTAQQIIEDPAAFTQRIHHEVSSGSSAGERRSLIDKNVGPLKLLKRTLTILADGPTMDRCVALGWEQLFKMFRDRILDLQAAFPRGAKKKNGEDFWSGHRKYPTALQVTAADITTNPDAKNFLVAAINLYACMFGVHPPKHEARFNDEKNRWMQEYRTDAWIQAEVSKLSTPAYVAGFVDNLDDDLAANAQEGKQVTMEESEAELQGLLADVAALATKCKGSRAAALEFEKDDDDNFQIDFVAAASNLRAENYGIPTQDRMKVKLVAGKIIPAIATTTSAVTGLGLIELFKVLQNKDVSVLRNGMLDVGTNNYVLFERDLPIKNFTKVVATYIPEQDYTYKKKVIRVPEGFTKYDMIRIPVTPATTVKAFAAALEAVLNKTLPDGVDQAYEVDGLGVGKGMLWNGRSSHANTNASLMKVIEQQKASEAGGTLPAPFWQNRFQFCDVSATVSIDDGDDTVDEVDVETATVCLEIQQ
# [3] = molecular target: AMP-activated protein kinase, AMPK (Homo sapiens) (UniProt P54646+O43741+P54619+Q9UGJ0+Q9Y478+Q13131+Q9UGI9); assay: AMP-dependent Kinase enzyme assay. An in vitro enzyme assay that detects ADP turnover that is directly proportional to AMPK activity. This uses naive AMPK that is activated during the assay with MK-8722; type: functional; conditions: 30 µM
# [4] = molecular target: Sialic acid-binding Ig-like lectin 9 (Homo sapiens) (UniProt Q9Y336); assay: Hs-Siglec9 ALPHAscreen SOP 20170721; conditions: 10 µM
# Chain of Sialic acid-binding Ig-like lectin 9 (Homo sapiens) (Q9Y336 whole entry): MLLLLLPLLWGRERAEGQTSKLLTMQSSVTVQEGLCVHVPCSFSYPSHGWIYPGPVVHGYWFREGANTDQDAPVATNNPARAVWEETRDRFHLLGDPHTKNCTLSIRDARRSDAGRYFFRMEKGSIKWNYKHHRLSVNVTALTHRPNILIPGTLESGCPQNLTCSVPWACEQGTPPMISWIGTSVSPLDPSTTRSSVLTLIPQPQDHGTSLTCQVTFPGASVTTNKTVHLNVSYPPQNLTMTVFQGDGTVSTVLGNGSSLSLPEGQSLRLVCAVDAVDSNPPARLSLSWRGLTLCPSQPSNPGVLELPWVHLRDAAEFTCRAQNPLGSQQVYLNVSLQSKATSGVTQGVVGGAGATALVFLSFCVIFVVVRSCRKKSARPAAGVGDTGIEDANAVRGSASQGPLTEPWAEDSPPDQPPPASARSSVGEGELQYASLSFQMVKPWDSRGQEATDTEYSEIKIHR
# Trypanosoma cruzi = assay: Trypanosoma cruzi phosphomannomutase and mannose-1-phosphate guanylyltransferase assay; type: functional; conditions: 10 µM
# [5] = molecular target: T2, Arginase-2, mitochondrial (Homo sapiens) (UniProt P78540); assay: in vitro enzyme assay to detect the production of urea directly proportional to the activity of Arginase II; type: functional; conditions: 33.3 µM; further: in the data most compounds retested in dose-response had high values
# T2 sequence (whole entry): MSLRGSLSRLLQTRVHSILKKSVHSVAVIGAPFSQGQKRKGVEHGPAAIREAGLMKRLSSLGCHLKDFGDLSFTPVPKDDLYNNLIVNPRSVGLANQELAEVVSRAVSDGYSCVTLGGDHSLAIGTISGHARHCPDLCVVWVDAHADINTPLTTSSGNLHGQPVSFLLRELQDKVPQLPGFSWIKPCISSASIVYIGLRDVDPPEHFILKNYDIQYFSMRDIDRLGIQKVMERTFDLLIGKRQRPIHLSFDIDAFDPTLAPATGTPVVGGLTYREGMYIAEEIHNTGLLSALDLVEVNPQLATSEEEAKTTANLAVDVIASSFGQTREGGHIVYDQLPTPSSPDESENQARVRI
# [6] = molecular target: T3, Proteasome subunit beta (Trypanosoma cruzi) (UniProt O96673); assay: Trypanosoma cruzi proteasome chymotrypsin-like activity (TcProtChymo) assay.; further: in the data most compounds retested in dose-response had high values; type: functional; conditions: 9.37 µM
# T3 sequence (whole entry): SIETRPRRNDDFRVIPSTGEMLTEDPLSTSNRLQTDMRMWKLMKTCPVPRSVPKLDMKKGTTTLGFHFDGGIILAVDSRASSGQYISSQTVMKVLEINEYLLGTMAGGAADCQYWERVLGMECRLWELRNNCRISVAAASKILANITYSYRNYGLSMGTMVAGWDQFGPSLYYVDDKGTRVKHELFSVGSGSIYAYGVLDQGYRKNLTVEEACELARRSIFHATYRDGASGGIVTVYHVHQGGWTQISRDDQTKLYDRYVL
# Homo sapiens = organism: Homo sapiens; assay: To identify inhibition of the IFN signalling (Jak-Stat) pathway via expression of an eGFP reporter gene under the control of an IFN-stimulated response element (ISRE) containing MxA promoter.; type: functional; conditions: 30 µM
# [7] = molecular target: T4, Tyrosyl-tRNA synthetase, putative (Trypanosoma cruzi (strain CL Brener)) (UniProt Q4DSP6); assay: Trypanosoma cruzi tyrosyl tRNA synthetase (TcYRS) _High Tyrosine SOP; type: functional; conditions: 30 µM; further: in the data most compounds retested in dose-response had high values
# T4 sequence (whole entry): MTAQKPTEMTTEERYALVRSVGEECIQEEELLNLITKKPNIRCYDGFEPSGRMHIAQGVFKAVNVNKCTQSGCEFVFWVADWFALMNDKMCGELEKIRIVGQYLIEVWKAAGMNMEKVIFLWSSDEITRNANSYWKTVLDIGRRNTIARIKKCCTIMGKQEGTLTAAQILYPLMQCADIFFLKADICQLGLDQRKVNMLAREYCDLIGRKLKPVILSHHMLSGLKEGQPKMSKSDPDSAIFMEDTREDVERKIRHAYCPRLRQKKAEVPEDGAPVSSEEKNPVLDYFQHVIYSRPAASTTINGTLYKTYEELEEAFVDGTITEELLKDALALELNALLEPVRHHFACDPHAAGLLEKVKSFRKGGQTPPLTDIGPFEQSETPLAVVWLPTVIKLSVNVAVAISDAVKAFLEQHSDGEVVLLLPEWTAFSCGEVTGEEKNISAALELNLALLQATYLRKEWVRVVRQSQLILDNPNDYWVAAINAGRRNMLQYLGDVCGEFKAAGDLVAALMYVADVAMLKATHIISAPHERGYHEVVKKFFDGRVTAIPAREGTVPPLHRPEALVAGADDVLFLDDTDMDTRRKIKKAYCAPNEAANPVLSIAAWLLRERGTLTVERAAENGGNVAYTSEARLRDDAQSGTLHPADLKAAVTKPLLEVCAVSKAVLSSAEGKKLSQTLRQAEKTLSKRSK
# [8] = molecular target: T4, Tyrosyl-tRNA synthetase, putative (Trypanosoma cruzi (strain CL Brener)); assay: Trypanosoma cruzi tyrosyl tRNA synthetase (TcYRS) SOP; type: functional; conditions: 30 µM
# [9] = molecular target: Chromo domain-containing protein 1 (Saccharomyces cerevisiae (strain ATCC 204508 / S288c) (Baker's yeast)) (UniProt P32657); assay: ScCHD-1 Enzyme Inhibition Assay; type: functional; conditions: 30 µM; further: in the data most compounds retested in dose-response had high values
# Chain of Chromo domain-containing protein 1 (Saccharomyces cerevisiae (strain ATCC 204508 / S288c) (Baker's yeast)) (P32657 whole entry, the tested form may be a part): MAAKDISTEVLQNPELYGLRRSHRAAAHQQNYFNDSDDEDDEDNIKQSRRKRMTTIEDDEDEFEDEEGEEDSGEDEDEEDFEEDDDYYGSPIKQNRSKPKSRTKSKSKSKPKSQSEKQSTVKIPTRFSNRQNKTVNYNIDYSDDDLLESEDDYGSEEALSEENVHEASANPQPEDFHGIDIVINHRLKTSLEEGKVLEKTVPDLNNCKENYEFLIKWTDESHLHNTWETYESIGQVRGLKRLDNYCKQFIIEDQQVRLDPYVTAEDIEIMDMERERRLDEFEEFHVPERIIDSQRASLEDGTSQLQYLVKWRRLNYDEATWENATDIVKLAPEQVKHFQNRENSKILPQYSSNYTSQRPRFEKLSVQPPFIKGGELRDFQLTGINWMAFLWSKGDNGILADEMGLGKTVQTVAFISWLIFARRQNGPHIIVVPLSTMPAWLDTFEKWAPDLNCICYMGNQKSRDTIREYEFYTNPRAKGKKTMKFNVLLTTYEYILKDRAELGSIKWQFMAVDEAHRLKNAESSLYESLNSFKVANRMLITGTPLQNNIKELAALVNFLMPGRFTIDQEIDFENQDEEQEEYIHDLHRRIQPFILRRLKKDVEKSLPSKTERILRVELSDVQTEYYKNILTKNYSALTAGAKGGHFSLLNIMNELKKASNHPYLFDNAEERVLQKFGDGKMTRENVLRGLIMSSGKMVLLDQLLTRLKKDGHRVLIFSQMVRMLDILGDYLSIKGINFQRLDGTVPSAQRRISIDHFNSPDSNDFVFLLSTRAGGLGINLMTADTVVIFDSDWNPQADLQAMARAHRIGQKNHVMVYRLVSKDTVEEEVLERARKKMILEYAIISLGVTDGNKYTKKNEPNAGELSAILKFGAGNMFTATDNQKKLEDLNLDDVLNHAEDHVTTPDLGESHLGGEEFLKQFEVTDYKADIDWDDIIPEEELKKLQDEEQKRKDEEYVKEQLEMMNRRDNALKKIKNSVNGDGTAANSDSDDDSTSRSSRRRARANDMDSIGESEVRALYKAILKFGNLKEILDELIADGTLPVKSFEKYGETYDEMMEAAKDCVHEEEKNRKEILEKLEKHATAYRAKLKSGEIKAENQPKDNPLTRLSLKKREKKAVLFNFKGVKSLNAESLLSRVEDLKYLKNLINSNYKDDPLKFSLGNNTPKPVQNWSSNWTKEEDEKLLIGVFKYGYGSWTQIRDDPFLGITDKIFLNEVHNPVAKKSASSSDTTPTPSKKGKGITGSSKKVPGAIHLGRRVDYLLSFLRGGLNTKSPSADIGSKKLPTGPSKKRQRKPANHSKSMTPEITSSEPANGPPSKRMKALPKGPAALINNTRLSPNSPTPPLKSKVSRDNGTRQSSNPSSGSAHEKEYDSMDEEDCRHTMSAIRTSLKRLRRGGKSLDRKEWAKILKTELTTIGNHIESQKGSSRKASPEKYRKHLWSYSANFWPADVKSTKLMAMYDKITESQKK
SMILES,Percent Effect [1],Percent Effect [2],Percent Effect [3],Percent Effect [4],Percent Effect (Trypanosoma cruzi),Percent Effect [5],Percent Effect [6],Percent Effect (Homo sapiens),Percent Effect [7],Percent Effect [8],Percent Effect [9]
O=C(Cn1cccn1)NCC1(c2ccccc2)CC1,-4.9%,2.6%,0.192%,-7.24%,-2.25%,2.74%,-1.86%,23.2%,-0.952%,-2.35%,-6.03%
COCCN1C(=O)[C@]2(CC[C@@H]3CN(C(=O)NC4CCCC4)C[C@@H]32)N=C1C,-2.35%,8%,-3.34%,5.66%,4.83%,-52.5%,6.84%,-7.18%,-7.29%,10%,-9.58%
Cc1ccc(C(=O)N2CCO[C@H]3[C@@H](OCc4ccccn4)CC[C@@H]32)o1,-2.21%,10.4%,-8.74%,3.45%,-4.44%,11%,12.7%,11.5%,-1.06%,-8.97%,-6.69%
COc1cccc(N2CCN(CC(O)c3ccc(C)cc3)CC2)c1 (stereo unspecified),-1.61%,21.1%,-2.12%,-9.96%,0.292%,0%,17%,3.85%,5.32%,20.8%,21%
CCCn1nc2c(cc1=O)CN(CCCN1CCCC1=O)CC2,-3.62%,-2.7%,-101%,1.97%,-2.55%,-1.6%,29.6%,17.5%,4.43%,-1.24%,-3.69%
COCc1noc(-c2ccc(N(C)Cc3cc(C)no3)nc2)n1,-1.27%,0%,-1.25%,9.06%,5.79%,10.9%,6.9%,17.1%,5.82%,7.32%,-6.04%
O=C(c1ccc(C2CCCO2)s1)N1CCS(=O)(=O)CC1 (stereo unspecified),-1.4%,18.9%,-2.69%,22.7%,9.07%,1.91%,17.1%,6.53%,4.76%,17.1%,-2.6%
COCCN1CCN(CCS(=O)(=O)C(F)(F)F)CC1C (stereo unspecified),-3.49%,8.11%,-8.33%,4.35%,-3.62%,-4.25%,0.179%,25.8%,2.97%,11%,9.67%
CCOc1cc(CN(C)CCOC)ccc1OC(F)F,-7.96%,-2.6%,2.19%,-0.762%,-9.34%,1.38%,10.3%,-3.34%,0%,-1.24%,0.485%
Cc1cc(C)c(CNC(=O)NCC(c2ccccc2)N(C)C)c(=O)[nH]1 (stereo unspecified),-3.19%,-2.63%,-5.47%,13.4%,2.52%,1.08%,-0.592%,4%,7.39%,18.5%,-3.01%
Cc1cc(C)c(CNC(=O)N(C)Cc2sccc2C)c(=O)[nH]1,-4.14%,18.4%,-5.42%,-3.09%,-3.46%,-2.88%,2.62%,9.33%,4.43%,11.1%,-4.59%
CN1CCOC(CNCc2cccc(OCc3ccccn3)c2)C1 (stereo unspecified),-5.11%,5.06%,-8.27%,12.2%,3.87%,-1.9%,-4.18%,-5.19%,7.39%,11.4%,-2.11%
CCN1CC(C(=O)N2CCC(Oc3ccccc3Cl)CC2)CC1=O (stereo unspecified),-1.39%,2.74%,6.94%,-1.45%,-11.5%,-4.39%,16.7%,42.2%,3.12%,-30.9%,-5.81%
O=C(NCC1CC1)[C@H]1C[C@@H]2CN(S(=O)(=O)Cc3ccccc3)C[C@H]1O2,-3.04%,10.7%,12.2%,-8.26%,-6.5%,2.56%,9.25%,12.3%,0%,1.28%,-3.45%
Cc1nc(C2CCCN(C(=O)c3cccc(S(C)(=O)=O)c3)C2)no1 (stereo unspecified),-1.36%,-1.27%,5.98%,4.04%,-1.95%,7.96%,12.3%,-20.9%,0%,0%,3.1%
O=C(Cn1cc(I)cn1)N1CCCC1,0.0934%,-1.33%,-2.19%,10.5%,2.55%,-2.64%,7.02%,20.5%,5.29%,5.13%,-2.75%
